Laboratory results as given in ChEMBL document CHEMBL1961873, “Compounds: GSK PKIS; Assays: Nanosyn kinase panel” (2012).

Columns and labels:
[1] = target: Sphingosine kinase 1 (Homo sapiens) (UniProt Q9NYA1); conditions: at 1 µM;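 note: mean SPHK1 inhibition value reported from the GSK PKIS kinase panel screen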
[2] = target: T1, Sphingosine kinase 2 (Homo sapiens) (UniProt Q9NRA0); conditions: at 0.1 µM
T1 sequence (whole entry): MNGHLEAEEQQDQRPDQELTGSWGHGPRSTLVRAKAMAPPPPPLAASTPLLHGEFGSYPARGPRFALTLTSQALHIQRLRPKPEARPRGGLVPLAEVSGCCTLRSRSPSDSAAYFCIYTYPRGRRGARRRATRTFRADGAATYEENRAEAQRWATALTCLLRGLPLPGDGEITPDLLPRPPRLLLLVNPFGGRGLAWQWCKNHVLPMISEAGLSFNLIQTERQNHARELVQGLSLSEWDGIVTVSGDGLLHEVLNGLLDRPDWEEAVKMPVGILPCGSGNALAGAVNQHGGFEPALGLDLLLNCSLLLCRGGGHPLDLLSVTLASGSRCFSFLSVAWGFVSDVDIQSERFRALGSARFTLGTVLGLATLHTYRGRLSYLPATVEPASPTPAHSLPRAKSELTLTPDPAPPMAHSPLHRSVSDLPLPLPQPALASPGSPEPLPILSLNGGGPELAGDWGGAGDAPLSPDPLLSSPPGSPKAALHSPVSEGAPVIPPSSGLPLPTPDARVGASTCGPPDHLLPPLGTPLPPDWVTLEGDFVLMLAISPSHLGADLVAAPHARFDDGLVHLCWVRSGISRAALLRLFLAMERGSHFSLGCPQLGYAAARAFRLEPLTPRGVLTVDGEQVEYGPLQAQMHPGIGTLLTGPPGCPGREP

[3] = target: T1, Sphingosine kinase 2 (Homo sapiens); conditions: at 1 µM
[4] = target: Casein kinase II subunit alpha (Homo sapiens) (UniProt P68400); conditions: at 0.1 µM
[5] = target: Casein kinase II subunit alpha (Homo sapiens) (UniProt P68400); conditions: at 1 µM
[6] = target: T2, Inhibitor of nuclear factor kappa-B kinase subunit alpha (Homo sapiens) (UniProt O15111); conditions: at 0.1 µM
T2 sequence (whole entry): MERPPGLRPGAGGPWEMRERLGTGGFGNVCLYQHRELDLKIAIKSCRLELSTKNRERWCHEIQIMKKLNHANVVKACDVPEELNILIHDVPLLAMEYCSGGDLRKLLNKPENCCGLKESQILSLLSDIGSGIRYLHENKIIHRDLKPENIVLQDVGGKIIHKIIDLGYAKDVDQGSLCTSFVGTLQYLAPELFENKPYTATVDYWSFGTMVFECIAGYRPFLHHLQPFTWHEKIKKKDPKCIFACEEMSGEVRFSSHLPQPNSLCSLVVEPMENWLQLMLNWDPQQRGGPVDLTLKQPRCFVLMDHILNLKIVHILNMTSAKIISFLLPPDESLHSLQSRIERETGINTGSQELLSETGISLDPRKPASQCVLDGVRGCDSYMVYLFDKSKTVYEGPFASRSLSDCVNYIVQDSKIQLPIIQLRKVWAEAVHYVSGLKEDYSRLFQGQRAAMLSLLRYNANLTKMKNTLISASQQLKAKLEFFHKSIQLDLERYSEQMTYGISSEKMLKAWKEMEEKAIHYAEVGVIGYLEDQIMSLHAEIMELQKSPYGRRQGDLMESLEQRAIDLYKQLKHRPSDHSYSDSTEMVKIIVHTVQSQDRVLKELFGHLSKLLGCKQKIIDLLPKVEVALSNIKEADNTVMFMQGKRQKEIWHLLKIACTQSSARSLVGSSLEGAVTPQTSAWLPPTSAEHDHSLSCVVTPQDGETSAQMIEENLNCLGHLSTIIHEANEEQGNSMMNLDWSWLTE

[7] = target: T2, Inhibitor of nuclear factor kappa-B kinase subunit alpha (Homo sapiens); conditions: at 1 µM
[8] = target: T3, Inhibitor of nuclear factor kappa-B kinase subunit beta (Homo sapiens) (UniProt O14920); conditions: at 0.1 µM
T3 sequence (whole entry): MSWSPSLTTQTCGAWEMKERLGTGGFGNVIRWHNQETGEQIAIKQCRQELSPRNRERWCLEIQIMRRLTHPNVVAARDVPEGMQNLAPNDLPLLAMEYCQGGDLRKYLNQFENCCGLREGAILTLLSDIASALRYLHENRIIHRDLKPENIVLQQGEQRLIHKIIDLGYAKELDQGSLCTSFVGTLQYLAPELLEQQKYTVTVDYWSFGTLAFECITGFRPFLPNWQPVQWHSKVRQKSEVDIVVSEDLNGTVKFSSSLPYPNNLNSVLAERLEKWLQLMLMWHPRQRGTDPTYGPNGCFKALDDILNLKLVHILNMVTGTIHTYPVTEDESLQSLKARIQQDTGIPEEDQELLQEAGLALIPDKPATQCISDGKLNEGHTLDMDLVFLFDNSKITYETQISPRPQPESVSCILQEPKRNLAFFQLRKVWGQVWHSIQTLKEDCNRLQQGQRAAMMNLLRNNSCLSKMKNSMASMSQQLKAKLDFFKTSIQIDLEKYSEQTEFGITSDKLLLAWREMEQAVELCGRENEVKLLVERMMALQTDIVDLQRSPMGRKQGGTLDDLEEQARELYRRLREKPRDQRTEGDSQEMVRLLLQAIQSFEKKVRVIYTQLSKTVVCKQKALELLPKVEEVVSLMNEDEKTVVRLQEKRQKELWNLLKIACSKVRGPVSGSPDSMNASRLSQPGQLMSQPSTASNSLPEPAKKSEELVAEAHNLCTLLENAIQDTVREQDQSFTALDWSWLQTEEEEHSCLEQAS

[9] = target: T3, Inhibitor of nuclear factor kappa-B kinase subunit beta (Homo sapiens); conditions: at 1 µM
[10] = target: T4, Inhibitor of nuclear factor kappa-B kinase subunit epsilon (Homo sapiens) (UniProt Q14164); conditions: at 0.1 µM
T4 sequence (whole entry): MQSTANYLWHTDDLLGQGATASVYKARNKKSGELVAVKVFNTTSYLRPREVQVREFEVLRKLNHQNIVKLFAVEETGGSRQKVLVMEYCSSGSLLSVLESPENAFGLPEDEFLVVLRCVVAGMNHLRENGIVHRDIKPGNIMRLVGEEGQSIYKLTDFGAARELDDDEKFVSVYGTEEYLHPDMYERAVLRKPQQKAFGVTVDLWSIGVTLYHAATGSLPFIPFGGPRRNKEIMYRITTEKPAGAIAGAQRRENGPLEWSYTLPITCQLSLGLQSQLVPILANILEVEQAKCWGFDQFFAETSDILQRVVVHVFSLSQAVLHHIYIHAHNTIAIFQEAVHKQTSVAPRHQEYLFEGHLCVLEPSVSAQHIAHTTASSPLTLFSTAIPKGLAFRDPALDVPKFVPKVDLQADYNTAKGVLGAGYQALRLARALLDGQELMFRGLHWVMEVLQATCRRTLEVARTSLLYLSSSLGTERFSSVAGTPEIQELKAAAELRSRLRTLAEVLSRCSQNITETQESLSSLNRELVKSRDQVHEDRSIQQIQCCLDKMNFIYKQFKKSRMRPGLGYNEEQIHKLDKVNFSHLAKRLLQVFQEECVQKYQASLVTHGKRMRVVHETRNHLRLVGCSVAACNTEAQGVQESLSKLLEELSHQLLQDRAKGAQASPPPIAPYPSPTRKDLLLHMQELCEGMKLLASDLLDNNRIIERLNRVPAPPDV

[11] = target: T4, Inhibitor of nuclear factor kappa-B kinase subunit epsilon (Homo sapiens); conditions: at 1 µM
[12] = target: T5, Serine/threonine-protein kinase Nek1 (Homo sapiens) (UniProt Q96PY6); conditions: at 0.1 µM
T5 sequence (whole entry): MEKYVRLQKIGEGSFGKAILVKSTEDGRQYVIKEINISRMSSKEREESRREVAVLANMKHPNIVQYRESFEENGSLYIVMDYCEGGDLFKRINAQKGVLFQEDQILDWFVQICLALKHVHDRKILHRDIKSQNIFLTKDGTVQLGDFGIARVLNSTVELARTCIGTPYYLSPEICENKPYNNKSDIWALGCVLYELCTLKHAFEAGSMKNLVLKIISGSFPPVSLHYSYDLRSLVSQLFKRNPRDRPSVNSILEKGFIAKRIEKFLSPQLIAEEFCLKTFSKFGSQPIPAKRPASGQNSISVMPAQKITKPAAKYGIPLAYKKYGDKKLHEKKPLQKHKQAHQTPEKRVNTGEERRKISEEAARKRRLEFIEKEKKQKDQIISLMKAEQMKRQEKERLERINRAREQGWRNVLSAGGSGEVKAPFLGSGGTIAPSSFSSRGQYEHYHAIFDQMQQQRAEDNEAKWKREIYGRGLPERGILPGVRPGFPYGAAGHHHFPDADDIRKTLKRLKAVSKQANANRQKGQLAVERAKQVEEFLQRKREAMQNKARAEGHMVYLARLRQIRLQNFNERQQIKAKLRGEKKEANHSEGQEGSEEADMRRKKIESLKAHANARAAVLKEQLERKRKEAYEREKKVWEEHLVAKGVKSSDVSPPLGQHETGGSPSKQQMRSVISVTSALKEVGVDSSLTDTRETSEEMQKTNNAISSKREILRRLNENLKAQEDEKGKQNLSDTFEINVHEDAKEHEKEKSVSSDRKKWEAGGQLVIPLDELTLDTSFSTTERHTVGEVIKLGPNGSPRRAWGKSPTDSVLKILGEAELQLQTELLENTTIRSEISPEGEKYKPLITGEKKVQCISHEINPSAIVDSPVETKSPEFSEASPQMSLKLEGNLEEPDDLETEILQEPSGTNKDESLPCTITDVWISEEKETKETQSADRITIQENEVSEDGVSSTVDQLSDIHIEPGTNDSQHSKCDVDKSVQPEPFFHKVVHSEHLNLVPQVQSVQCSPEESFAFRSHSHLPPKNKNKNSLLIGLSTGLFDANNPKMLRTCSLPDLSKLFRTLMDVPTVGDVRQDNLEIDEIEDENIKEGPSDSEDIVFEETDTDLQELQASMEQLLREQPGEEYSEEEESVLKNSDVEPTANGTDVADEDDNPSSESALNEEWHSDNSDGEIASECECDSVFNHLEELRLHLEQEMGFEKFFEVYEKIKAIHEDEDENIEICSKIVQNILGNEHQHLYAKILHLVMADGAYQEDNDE

[13] = target: T5, Serine/threonine-protein kinase Nek1 (Homo sapiens); conditions: at 1 µM
[14] = target: T6, Serine/threonine-protein kinase Nek2 (Homo sapiens) (UniProt P51955); conditions: at 0.1 µM
T6 sequence (whole entry): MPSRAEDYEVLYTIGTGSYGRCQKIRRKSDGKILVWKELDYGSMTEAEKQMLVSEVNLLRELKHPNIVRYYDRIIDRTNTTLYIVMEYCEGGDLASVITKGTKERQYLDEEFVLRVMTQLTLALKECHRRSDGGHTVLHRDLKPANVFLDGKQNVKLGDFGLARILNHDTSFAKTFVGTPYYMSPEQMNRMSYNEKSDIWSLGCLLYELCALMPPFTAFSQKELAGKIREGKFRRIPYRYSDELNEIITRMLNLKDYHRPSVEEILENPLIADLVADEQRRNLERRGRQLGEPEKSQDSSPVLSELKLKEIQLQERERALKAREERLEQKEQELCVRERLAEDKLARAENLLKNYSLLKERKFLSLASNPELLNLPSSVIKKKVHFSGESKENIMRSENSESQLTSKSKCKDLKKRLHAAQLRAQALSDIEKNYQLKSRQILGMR

[15] = target: T6, Serine/threonine-protein kinase Nek2 (Homo sapiens); conditions: at 1 µM
[16] = target: Serine/threonine-protein kinase Nek6 (Homo sapiens) (UniProt Q9HC98); conditions: at 0.1 µM
[17] = target: Serine/threonine-protein kinase Nek6 (Homo sapiens) (UniProt Q9HC98); conditions: at 1 µM
[18] = target: Serine/threonine-protein kinase Nek7 (Homo sapiens) (UniProt Q8TDX7); conditions: at 0.1 µM
[19] = target: Serine/threonine-protein kinase Nek7 (Homo sapiens) (UniProt Q8TDX7); conditions: at 1 µM
[20] = target: T7, Serine/threonine-protein kinase Nek9 (Homo sapiens) (UniProt Q8TD19); conditions: at 0.1 µM;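 note: reported value is the mean percent inhibition of NEK9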
T7 sequence (whole entry): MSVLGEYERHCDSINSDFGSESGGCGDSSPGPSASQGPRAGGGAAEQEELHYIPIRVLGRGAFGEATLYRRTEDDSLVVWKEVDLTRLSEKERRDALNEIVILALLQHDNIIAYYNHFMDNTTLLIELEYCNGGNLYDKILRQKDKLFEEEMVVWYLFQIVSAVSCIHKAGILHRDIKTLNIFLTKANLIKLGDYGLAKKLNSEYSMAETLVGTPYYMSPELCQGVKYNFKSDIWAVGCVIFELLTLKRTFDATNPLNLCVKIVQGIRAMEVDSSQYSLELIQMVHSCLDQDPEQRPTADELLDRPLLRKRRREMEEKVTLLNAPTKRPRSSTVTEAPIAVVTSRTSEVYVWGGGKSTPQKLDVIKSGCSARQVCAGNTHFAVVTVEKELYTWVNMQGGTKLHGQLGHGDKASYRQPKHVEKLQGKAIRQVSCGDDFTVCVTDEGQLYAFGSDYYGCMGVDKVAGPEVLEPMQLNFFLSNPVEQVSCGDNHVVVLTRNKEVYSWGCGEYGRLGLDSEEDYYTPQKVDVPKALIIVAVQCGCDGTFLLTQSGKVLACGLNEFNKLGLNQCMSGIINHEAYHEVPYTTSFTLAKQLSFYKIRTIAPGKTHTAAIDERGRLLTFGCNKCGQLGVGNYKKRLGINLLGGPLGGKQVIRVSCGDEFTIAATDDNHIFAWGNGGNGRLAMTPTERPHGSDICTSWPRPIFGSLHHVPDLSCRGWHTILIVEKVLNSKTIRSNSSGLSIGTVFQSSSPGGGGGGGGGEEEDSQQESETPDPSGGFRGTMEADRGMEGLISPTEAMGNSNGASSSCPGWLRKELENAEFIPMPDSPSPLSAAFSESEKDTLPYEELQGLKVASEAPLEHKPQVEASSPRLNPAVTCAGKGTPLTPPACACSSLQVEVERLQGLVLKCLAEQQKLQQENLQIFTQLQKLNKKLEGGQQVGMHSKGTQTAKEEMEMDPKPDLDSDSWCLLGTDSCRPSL

Serine/threonine-protein kinase Nek6 (Homo sapiens), sequence (Q9HC98 whole entry): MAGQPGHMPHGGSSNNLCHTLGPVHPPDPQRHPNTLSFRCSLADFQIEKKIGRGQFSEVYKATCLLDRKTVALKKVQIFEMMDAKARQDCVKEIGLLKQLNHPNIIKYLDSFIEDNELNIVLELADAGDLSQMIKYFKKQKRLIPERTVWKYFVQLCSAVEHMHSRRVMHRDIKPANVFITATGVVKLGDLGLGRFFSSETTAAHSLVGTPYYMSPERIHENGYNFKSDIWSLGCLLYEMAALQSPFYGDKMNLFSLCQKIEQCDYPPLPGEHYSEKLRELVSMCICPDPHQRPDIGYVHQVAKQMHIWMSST
Serine/threonine-protein kinase Nek7 (Homo sapiens), sequence (Q8TDX7 whole entry, looked up): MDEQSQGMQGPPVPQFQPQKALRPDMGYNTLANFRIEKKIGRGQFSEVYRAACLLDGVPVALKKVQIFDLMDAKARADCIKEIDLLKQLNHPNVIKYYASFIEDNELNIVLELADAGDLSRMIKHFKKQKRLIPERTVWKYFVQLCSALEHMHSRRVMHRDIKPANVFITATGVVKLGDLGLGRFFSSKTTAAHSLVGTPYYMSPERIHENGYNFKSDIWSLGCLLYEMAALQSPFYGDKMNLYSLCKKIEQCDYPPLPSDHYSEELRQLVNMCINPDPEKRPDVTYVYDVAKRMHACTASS
Casein kinase II subunit alpha (Homo sapiens), sequence (P68400 whole entry, looked up): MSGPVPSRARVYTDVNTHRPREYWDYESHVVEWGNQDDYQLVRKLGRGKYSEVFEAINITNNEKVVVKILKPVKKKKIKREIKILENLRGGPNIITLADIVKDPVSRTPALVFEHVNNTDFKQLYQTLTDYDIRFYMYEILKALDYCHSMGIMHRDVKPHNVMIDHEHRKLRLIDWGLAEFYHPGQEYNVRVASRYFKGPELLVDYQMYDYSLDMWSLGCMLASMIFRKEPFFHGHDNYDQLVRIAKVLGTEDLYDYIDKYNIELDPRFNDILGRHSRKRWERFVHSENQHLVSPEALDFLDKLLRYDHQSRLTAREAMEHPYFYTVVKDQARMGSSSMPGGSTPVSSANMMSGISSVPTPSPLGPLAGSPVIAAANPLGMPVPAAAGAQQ
Sphingosine kinase 1 (Homo sapiens), sequence (Q9NYA1 whole entry): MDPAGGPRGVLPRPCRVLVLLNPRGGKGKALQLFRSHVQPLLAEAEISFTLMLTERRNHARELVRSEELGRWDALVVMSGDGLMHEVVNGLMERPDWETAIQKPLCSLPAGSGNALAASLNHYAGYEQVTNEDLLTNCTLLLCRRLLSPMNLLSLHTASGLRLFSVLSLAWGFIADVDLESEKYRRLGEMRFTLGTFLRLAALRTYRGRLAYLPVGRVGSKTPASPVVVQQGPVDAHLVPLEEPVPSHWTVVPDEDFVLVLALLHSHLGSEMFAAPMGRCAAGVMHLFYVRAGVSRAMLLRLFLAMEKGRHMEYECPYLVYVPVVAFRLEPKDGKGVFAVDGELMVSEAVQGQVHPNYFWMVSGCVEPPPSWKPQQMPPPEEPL

Compound | inhibition [1] | inhibition [2] | inhibition [3] | inhibition [4] | inhibition [5] | inhibition [6] | inhibition [7] | inhibition [8] | inhibition [9] | inhibition [10] | inhibition [11] | inhibition [12] | inhibition [13] | inhibition [14] | inhibition [15] | inhibition [16] | inhibition [17] | inhibition [18] | inhibition [19] | inhibition [20]
CC1=C(C(=O)Nc2ccc3[nH]ncc3c2)C(c2ccc3ccccc3c2)CC(=O)N1 (stereo not given) | 0% | 0.52% | 0.65% | 3.48% | 6.51% | -1.96% | 1.55% | 1.45% | 0.58% | 3.14% | 3.81% | 1.66% | 2.46% | 2.88% | 2.9% | -0.05% | 2.48% | 0.42% | 1.79% | 3.14%
O=C1Nc2ccc(C(=O)c3ccco3)cc2C1=Cc1cc(Cl)c(O)c(Cl)c1 | -1.68% | 1.43% | 1.2% | 18% | 55.2% | 2.59% | 8.32% | 5.21% | 2.45% | 24.9% | 52% | 1.66% | 6.79% | 5.56% | 3.76% | -0.24% | 0.61% | 3.27% | 3.97% | 6.51%
